From PubChem BioAssay AID1159580 (chemical genetic matrix, 2015)
Out of some 5,500 compounds screened, about 2,000 (36%) were called active. Roughly 18% stayed inconclusive and do not appear here. Cut-off read from the data, not from the text of the source: active = normalized growth mostly below about 0.91 (no sharp cut-off); inconclusive = no clear call, values can overlap the other calls; inactive = mostly above about 0.92. Some of the results follow.

Experiment: chemical genetic growth profiling, strain panel (AID 1159580);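 note: tested at 20 µM; growth read once vehicle control cultures reached saturation at 30 °C; 1 = growth at the plate median or of vehicle wells; lower values mean less growth of the strain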
Conditions: growth OD

Measured: normalized growth

CC(=O)OCC(=O)[C@@]1(O)CCC2C3CCC4=CC(=O)C=CC4(C)C3[C@@H](O)C[C@@]21C (stereo partly drawn)
inactive: S. cerevisiae deletion strains, locus YKL009W, strain mrt4, stronger effect = lower value 1.07 | S. cerevisiae deletion strains, locus YKL068W, stronger effect = lower value 1.01 | S. cerevisiae deletion strains, locus YKL085W, strain MDH1 (second series), stronger effect = lower value 1.01 | S. cerevisiae deletion strains, locus YKL085W, strain MDH1, stronger effect = lower value 1.01 | S. cerevisiae deletion strains, locus YKL160W, strain elf1, stronger effect = lower value 0.973 | S. cerevisiae deletion strains, locus YKL190W, strain CNB1, stronger effect = lower value 1.02 | S. cerevisiae deletion strains, locus YKR001C, strain vps1, stronger effect = lower value 1.02 | S. cerevisiae deletion strains, locus YKR026C, strain gcn3, stronger effect = lower value 0.985 | S. cerevisiae deletion strains, locus YKR091W, strain srl3, stronger effect = lower value 1 | S. cerevisiae deletion strains, locus YLL001W, strain dnm1, stronger effect = lower value 0.953 | S. cerevisiae deletion strains, locus YLL026W, stronger effect = lower value 0.99 | S. cerevisiae deletion strains, locus YLL041C, strain sdh2, stronger effect = lower value 0.998 | S. cerevisiae deletion strains, locus YLR027C, strain aat2, stronger effect = lower value 0.991 | S. cerevisiae deletion strains, locus YLR039C, strain RIC1, stronger effect = lower value 1.04 | S. cerevisiae deletion strains, locus YLR058C, strain SHM2, stronger effect = lower value 0.998 | S. cerevisiae deletion strains, locus YLR102C, strain apc9, stronger effect = lower value 1.01 | S. cerevisiae deletion strains, locus YLR113W, strain HOG1, stronger effect = lower value 0.999 | S. cerevisiae deletion strains, locus YLR221C, strain rsa3, stronger effect = lower value 1.01 | S. cerevisiae deletion strains, locus YLR258W, strain gsy2, stronger effect = lower value 1 | S. cerevisiae deletion strains, locus YLR262C, strain YPT6 (second series), stronger effect = lower value 0.967 | S. cerevisiae deletion strains, locus YLR262C, strain YPT6, stronger effect = lower value 1.04 | S. cerevisiae deletion strains, locus YLR268W, strain sec22, stronger effect = lower value 1.03 | S. cerevisiae deletion strains, locus YLR320W, strain mms22, stronger effect = lower value 0.982 | S. cerevisiae deletion strains, locus YLR330W, strain CHS5, stronger effect = lower value 1.01 | S. cerevisiae deletion strains, locus YLR342W, strain FKS1 (second series), stronger effect = lower value 1.02 | S. cerevisiae deletion strains, locus YLR342W, strain FKS1, stronger effect = lower value 0.992 | S. cerevisiae deletion strains, locus YLR357W, strain rsc2, stronger effect = lower value 0.997 | S. cerevisiae deletion strains, locus YLR370C, strain arc18, stronger effect = lower value 0.984 | S. cerevisiae deletion strains, locus YLR371W, strain rom2, stronger effect = lower value 1.02 | S. cerevisiae deletion strains, locus YLR384C, strain iki3, stronger effect = lower value 0.973 | S. cerevisiae deletion strains, locus YLR418C, strain cdc73, stronger effect = lower value 1.02 | S. cerevisiae deletion strains, locus YML016C, strain PPZ1, stronger effect = lower value 1.01 | S. cerevisiae deletion strains, locus YML032C, strain rad52, stronger effect = lower value 1.03 | S. cerevisiae deletion strains, locus YML120C, strain ndi1, stronger effect = lower value 0.995 | S. cerevisiae deletion strains, locus YML124C, strain tub3, stronger effect = lower value 1.02 | S. cerevisiae deletion strains, locus YMR058W, strain fet3, stronger effect = lower value 0.992 | S. cerevisiae deletion strains, locus YMR078C, strain ctf18, stronger effect = lower value 1.01 | S. cerevisiae deletion strains, locus YMR125W, strain sto1, stronger effect = lower value 1 | S. cerevisiae deletion strains, locus YMR129W, stronger effect = lower value 0.993 | S. cerevisiae deletion strains, locus YMR205C, strain PFK2, stronger effect = lower value 0.99 | S. cerevisiae deletion strains, locus YMR223W, strain ubp8, stronger effect = lower value 1.02 | S. cerevisiae deletion strains, locus YMR231W, strain pep5, stronger effect = lower value 0.992 | S. cerevisiae deletion strains, locus YMR263W, strain SAP30, stronger effect = lower value 1 | S. cerevisiae deletion strains, locus YMR307W, strain GAS1, stronger effect = lower value 1.02 | S. cerevisiae deletion strains, locus YNL067W, strain RPL9B, stronger effect = lower value 1 | S. cerevisiae deletion strains, locus YNL071W, strain lat1, stronger effect = lower value 1.01 | S. cerevisiae deletion strains, locus YNL128W, strain TEP1, stronger effect = lower value 1.01 | S. cerevisiae deletion strains, locus YNL153C, strain GIM3, stronger effect = lower value 1 | S. cerevisiae deletion strains, locus YNL183C, strain NPR1, stronger effect = lower value 0.959 | S. cerevisiae deletion strains, locus YNL209W, strain ssb2, stronger effect = lower value 1 | S. cerevisiae deletion strains, locus YNL233W, strain BNI4, stronger effect = lower value 1.02 | S. cerevisiae deletion strains, locus YNL248C, strain rpa49, stronger effect = lower value 0.989 | S. cerevisiae deletion strains, locus YNL250W, strain rad50, stronger effect = lower value 1.01 | S. cerevisiae deletion strains, locus YNL271C, strain bni1, stronger effect = lower value 1.02 | S. cerevisiae deletion strains, locus YNL298W, strain CLA4, stronger effect = lower value 1.02 | S. cerevisiae deletion strains, locus YNL307C, strain MCK1, stronger effect = lower value 1.02 | S. cerevisiae deletion strains, locus YNL322C, strain KRE1 (second series), stronger effect = lower value 0.992 | S. cerevisiae deletion strains, locus YNR049C, strain mso1, stronger effect = lower value 0.997 | S. cerevisiae deletion strains, locus YNR052C, strain pop2, stronger effect = lower value 1.01 | S. cerevisiae deletion strains, locus YOL006C, strain TOP1, stronger effect = lower value 1.06 | S. cerevisiae deletion strains, locus YOL012C, strain htz1 0.982 | S. cerevisiae deletion strains, locus YOL147C, strain pex11, stronger effect = lower value 1.01 | S. cerevisiae deletion strains, locus YOR001W, strain rrp6, stronger effect = lower value 0.98 | S. cerevisiae deletion strains, locus YOR061W, strain CKA2, stronger effect = lower value 1.01 | S. cerevisiae deletion strains, locus YOR069W, strain VPS5, stronger effect = lower value 1 | S. cerevisiae deletion strains, locus YOR070C, strain gyp1, stronger effect = lower value 0.999 | S. cerevisiae deletion strains, locus YOR080W, strain dia2, stronger effect = lower value 0.984 | S. cerevisiae deletion strains, locus YOR083W, strain WHI5, stronger effect = lower value 0.965 | S. cerevisiae deletion strains, locus YOR106W, strain vam3, stronger effect = lower value 0.973 | S. cerevisiae deletion strains, locus YOR136W, strain idh2, stronger effect = lower value 1.02 | S. cerevisiae deletion strains, locus YOR144C, strain elg1, stronger effect = lower value 1.02 | S. cerevisiae deletion strains, locus YOR184W, strain ser1, stronger effect = lower value 1.01 | S. cerevisiae deletion strains, locus YOR231W, strain MKK1, stronger effect = lower value 0.999 | S. cerevisiae deletion strains, locus YOR265W, strain rbl2, stronger effect = lower value 1 | S. cerevisiae deletion strains, locus YOR270C, strain vph1, stronger effect = lower value 1.01 | S. cerevisiae deletion strains, locus YOR290C, strain snf2, stronger effect = lower value 1.01 | S. cerevisiae deletion strains, locus YOR316C, strain cot1, stronger effect = lower value 1.02 | S. cerevisiae deletion strains, locus YPL051W, strain arl3, stronger effect = lower value 0.986 | S. cerevisiae deletion strains, locus YPL078C, strain atp4, stronger effect = lower value 0.97 | S. cerevisiae deletion strains, locus YPL106C, strain sse1, stronger effect = lower value 1.01 | S. cerevisiae deletion strains, locus YPL240C, strain hsp82, stronger effect = lower value 0.98 | S. cerevisiae deletion strains, locus YPL256C, strain CLN2, stronger effect = lower value 0.96 | S. cerevisiae deletion strains, locus YPR119W, strain clb2, stronger effect = lower value 1.01 | S. cerevisiae deletion strains, locus YPR141C, strain kar3, stronger effect = lower value 1.02 | S. cerevisiae deletion strains, locus YPR163C, strain tif3, stronger effect = lower value 1.02 | S. cerevisiae deletion strains, locus YPR167C, strain met16, stronger effect = lower value 1.02 | S. cerevisiae deletion strains, strain wtn01, stronger effect = lower value 1.01 | S. cerevisiae strains, strain wild type, stronger effect = lower value 1
